The list is not random: actives were taken first. Their share in the collection is about 3.5%.
Platelet DG rel – modulates dense granule release in human platelets; human platelet-rich plasma, SFLLRN dense granule ATP release, luminescence; AID 1663; inhibition, %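 (compounds screened at 7.5 µM in platelet-rich plasma)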; 300,000 compounds, 0.22% hits;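 active = mean replicate score, as percent of positive control, at or above 50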
TWEAK Fn14 block – blocks TWEAK-Fn14 interaction in a reporter cell assay | TWEAK-stimulated Fn14 reporter cells, luciferase luminescence, 8 h | inhibition, % at 10 µM | 360,000 compounds, 2% hits | AID 1159606; in the data active = inhibition above about 50%
PPC-1+TRAIL kill – compounds killing PPC-1 cancer cells with TRAIL present (potentiator screen, no TRAIL-free arm); PPC-1 cells + TRAIL, ATPLite viability luminescence; 220,000 compounds, 0.41% hits; cell killing (% activity), % at 4 µM or 5 µM;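 active = cell killing above 50% in the first pass at 4 µM, then a duplicate retest at 5 µM averaging 50% or more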
TROY NFkB inh – inhibitors of TROY-dependent NF-kB signaling | Q293 LMP1-TROYcd NF-kB luciferase reporter, 4 h | inhibition, % at 10 µM | 360,000 compounds, 0.98% hits;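 active = compounds whose plate-normalised and pattern-corrected inhibition of the luciferase reporter signal at the single screening dose is 50% or more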
TRAIL sens C8 – sensitizes caspase-8 expressing cells to TRAIL. NB7+C8 cells + TRAIL, ATPlite viability luminescence. inhibition (viability loss, TRAIL sensitization), % at 10 µM. 360,000 compounds, 1% hits;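 active = compounds causing at least 50% loss of cell viability in the single-dose screen, relative to plate controls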
HSP90 refold inh – blocks HSP90-mediated luciferase refolding in reticulocyte lysate | Rabbit reticulocyte lysate, luciferase refolding luminescence, 3 h | inhibition, % at 5.6 µM | AID 1789 | 290,000 compounds, 0.91% hits;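 active = inhibition above the screen-wide mean plus 3 SD, computed separately per campaign, cut at about 16% in these data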;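 also: inhibitors lower the luminescence because luciferase stays unfolded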
HSP90 inh confirm – HSP90 inhibition, confirmation assay | shares compounds with HSP90 refold inh | rabbit reticulocyte lysate, luciferase refolding luminescence, 3 h | inhibition, % at 5.9 µM | 2,300 compounds, 64% hits | AID 1846; in the data active = inhibition above about 18%
luciferase ctr – blocks native firefly luciferase in HSP90 counter-screen; inhibition, % at 5.9 µM; shares compounds with HSP90 refold inh; purified native firefly luciferase, luminescence; 2,300 compounds, 48% hits;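 active = inhibition above the mean inhibition of all tested sample wells plus 3 SD, cut at about 10% in these data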
Target sequence (P08659 whole entry, looked up): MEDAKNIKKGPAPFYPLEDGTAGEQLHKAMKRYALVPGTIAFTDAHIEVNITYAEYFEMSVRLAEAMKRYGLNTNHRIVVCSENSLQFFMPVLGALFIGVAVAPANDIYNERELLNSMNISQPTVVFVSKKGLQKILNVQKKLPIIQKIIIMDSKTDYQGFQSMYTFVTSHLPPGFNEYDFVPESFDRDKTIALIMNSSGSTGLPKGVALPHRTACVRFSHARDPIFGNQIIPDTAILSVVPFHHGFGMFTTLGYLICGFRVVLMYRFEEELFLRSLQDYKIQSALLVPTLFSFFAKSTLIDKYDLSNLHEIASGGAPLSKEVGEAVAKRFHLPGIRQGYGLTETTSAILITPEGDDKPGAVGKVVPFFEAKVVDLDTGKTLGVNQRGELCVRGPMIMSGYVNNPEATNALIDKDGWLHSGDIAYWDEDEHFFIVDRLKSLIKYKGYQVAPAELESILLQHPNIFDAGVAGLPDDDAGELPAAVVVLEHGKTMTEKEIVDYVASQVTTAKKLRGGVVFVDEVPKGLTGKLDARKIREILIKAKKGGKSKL
Hits are given with their value; n = inactive; x = no result given.

SMILES	Platelet DG rel	TWEAK Fn14 block	PPC-1+TRAIL kill	TROY NFkB inh	TRAIL sens C8	HSP90 refold inh	HSP90 inh confirm	luciferase ctr
CC(=O)COC(=O)c1ccc2noc(-c3ccccc3)c2c1	n	n	x	n	n	20	n	n
CCOc1ccc(/C=C2\SC(=S)N(CCC(=O)N(CCO)c3ccccc3)C2=O)cc1	n	n	x	n	n	n	x	x
Cc1nc(NC(=O)/C=C/c2ccccc2)sc1C(=O)Nc1ccccc1Cl	n	n	n	n	n	27	54	n
COc1ccccc1C=NN=C(N)C(N)=NN=Cc1ccccc1OC	x	n	x	n	n	x	x	x
O=C(CSc1nnc2ccc(-c3ccc(Br)cc3)nn12)NCC1CCCO1 (stereo not drawn)	n	n	x	n	n	x	x	x
O=C(Nc1ccc(F)cc1)Nc1ccc2c(c1)CCC2	n	n	x	n	n	n	x	x
Cc1cc2c3c([nH]c2cc1S(=O)(=O)N1CCC2(CC1)OCCO2)CCCC3=O	n	n	x	n	n	n	x	x
C[n+]1ccc(/C=C/c2cccs2)cc1	n	n	n	n	n	28	n	n
CCCCc1ccc(S(=O)(=O)NC(=O)C2(C)CCN2C(=O)CC2CC2)cc1 (stereo not drawn)	x	n	x	n	n	x	x	x
CCOC(=O)C1(C)CCCCN1C(=O)c1ccnc(Cl)c1 (stereo not drawn)	x	n	x	n	n	x	x	x
COc1ccc(/C=N/NC(=O)c2cccc(C(=O)N/N=C/c3ccc(OC)c(OC)c3)n2)cc1OC	n	n	x	n	n	n	x	x
CCOC(=O)Cn1c(COc2ccccc2OC)[n+](C)c2ccccc21	n	n	x	n	n	x	x	x
CSc1ccccc1C(=O)OCC(=O)Nc1c(C)n(C)n(-c2ccccc2)c1=O	x	n	x	n	n	x	x	x
O=C(O)c1ccc(-c2ccccc2Cl)o1	n	n	x	n	n	28	30	n
CC(C)(C)C(=O)Nc1cc(NC(=O)C(C)(C)C)cc(C(=O)Nc2c[nH]c(=O)[nH]c2=O)c1	n	n	x	n	n	x	x	x
C=CCOc1c(CNc2cccc(C(=O)O)c2)cccc1OC	n	54	n	n	n	45	53	n
Nc1ccccc1C(=O)N1CCc2ccccc21	n	n	x	n	n	n	x	x
COc1ccccc1C(=O)NC(=S)Nc1cccnc1Cl	n	95.4	x	78.3	n	54.6	22.8	11.5
COC(=O)C1=C(CN2CCCc3ccccc32)NC(=O)NC1c1ccc(F)cc1 (stereo not drawn)	n	85	n	64	n	46	n	n
Cc1ccc(C)[n+](CC(=O)N2CCCCC2)c1	x	n	n	n	n	n	x	x
Cc1cc(C(=O)COC(=O)c2n[nH]c3ccccc23)c(C)n1CC1CCCO1 (stereo not drawn)	n	81.7	n	60.1	71.8	51.5	55.2	54.3
O=C(O)/C=C\C(=O)Nc1ccccc1C(=O)N1CCC(O)(c2ccc(Cl)cc2)CC1	x	n	x	n	n	x	x	x
O=c1[nH]c2ccccc2cc1-c1nnn(-c2ccc(Cl)c(Cl)c2)n1	n	n	x	n	n	x	x	x
NNC(=O)CN1CCCc2ccccc21	n	69	n	71	n	25	46	39
COc1ccccc1N(Cc1ccccc1)S(=O)(=O)c1cccc(C(=O)NCC2CCCO2)c1 (stereo not drawn)	x	n	x	n	n	x	x	x
SMILES	Platelet DG rel	TWEAK Fn14 block	PPC-1+TRAIL kill	TROY NFkB inh	TRAIL sens C8	HSP90 refold inh	HSP90 inh confirm	luciferase ctr
N/C(=N\NC(=O)Nc1ccccc1)c1ccccn1	n	n	n	n	n	32	n	n
CCCCc1nnc(NC(=O)CSc2nc(=O)cc(N)n2-c2cccc(C)c2)s1	n	n	n	n	n	33.1	n	n
O=C1N(c2ccccc2)c2ccccc2[C@]12C[C@H](O)CO2	x	x	x	x	n	x	x	x
CCn1c(SCC(=O)Nc2ccc(OC)c(S(=O)(=O)N3CCCCC3)c2)nnc1C1CC1	x	n	x	n	n	x	x	x
CCn1cc(C(=O)NCc2ccncc2)c(=O)c2cc(F)c(N3CCN(C(=O)c4ccco4)CC3)cc21	n	n	n	n	n	n	x	x
Cc1nnc(NC(=O)CSc2ccc(-c3ccc(Cl)cc3)nn2)s1	n	n	n	n	n	n	x	x
Cc1ccc(C(=O)OCC(=O)c2cc(C)n(CC3CCCO3)c2C)cc1 (stereo not drawn)	n	63.6	n	72.4	n	32.2	35.4	31.9
COc1nc(C)cc(C)c1S(=O)(=O)c1ccccc1	n	n	x	n	n	18	n	n
Cc1cc(C(=O)COC(=O)c2ccccc2NCCO)c(C)n1CC1CCCO1 (stereo not drawn)	n	62.0	x	n	n	53.1	22.6	n
CCc1ccc(S(=O)(=O)/N=C2\C=C(Nc3ccc(C(=O)O)cc3)C(=O)c3ccccc32)cc1	n	95.8	x	n	n	93.0	95.7	n
CCOc1ccc(/C=C2\CCC(C3CCCC3)C2=O)cc1 (stereo not drawn)	n	n	x	n	n	n	x	x
Cc1cc(NS(=O)(=O)c2ccc(Nc3nc(-c4sc(NC(=O)c5ccccc5)nc4C)cs3)cc2)no1	n	x	n	x	x	33	n	n
CC(C)(C)c1ccc(NC(=O)c2ccsc2)cc1	n	n	n	n	69	24	39	27
COc1cc(NS(=O)(=O)c2ccc3c(c2)C(C)(C)C(=O)N3C)cc(OC)c1	n	n	x	n	n	n	x	x
COC(=O)C1=C(C)N(CCCC(=O)O)C(=O)NC1c1ccc([N+](=O)[O-])cc1 (stereo not drawn)	n	n	x	n	n	x	x	x
Cc1ccc(Cl)cc1Nc1nc(-c2sc(NC(=O)c3ccccc3)nc2C)cs1	n	x	n	x	x	57	46	n
C=CCOc1ccc(C2NC(=S)NC3=C2CCc2ccccc23)cc1 (stereo not drawn)	n	n	n	n	n	20	42	52
Cc1ccc(-n2ncc3c2CCCC3NC(=O)CCCN2CCCCC2=O)cc1C (stereo not drawn)	n	n	x	n	n	n	x	x
O=C(CN(Cc1ccco1)C(=O)CNS(=O)(=O)c1ccc(Cl)cc1)NCc1ccco1	n	n	x	n	n	55	n	n
Cc1ccc(NC(=S)c2nc3ccccc3[nH]2)cc1	n	n	n	n	77.1	19.3	23.2	n
COc1cccc2oc3cc(C#CC4(O)CCCCC4)ccc3c(=O)c12	n	73	x	77	72	26	30	19
Cc1cc(-c2ccccc2)c2c(=O)[nH][nH]c2n1	n	n	n	n	n	18	n	n
COCCn1c(C)cc(C2=NNC(=Nc3ccccc3F)SC2)c1C	n	105.4	n	89.4	n	77.3	62.2	55.4
Cc1ccc(S(=O)(=O)/N=C2\C=C(Nc3cccc(C(=O)O)c3)C(=O)c3ccccc32)cc1	n	94.3	x	n	n	96.0	92.0	n
Brc1ccc2nc(-c3ccco3)c(CC3CCCCC3)n2c1	x	n	x	n	n	x	x	x

Compound activity: PubChem BioAssay, several laboratories
